DUX4 txn inh: DUX4-mediated transcription inhibition; 293T-iDUX4 ZSCAN4-Gaussia luciferase reporter, 24 h; stronger effect = lower value; activity change, negative = inhibition, % (concentration not given with the values); AID 1224904; hit rate 0.8% among 37,000;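 active = mean inhibition of at least 10% in the main channel, exceeding the control channel by a set limit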;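 also: 0% = median of neutral control wells and -100% = median of positive control wells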
The depositor's hits bear a star; ! = not active in a repeat. This is one part of a sample in which hits are shown more often than they occur.

SMILES | DUX4 txn inh
O=C(C[C@H]1CC[C@@H]2[C@H](COC[C@H](O)CN2C(=O)c2cnccn2)O1)N1CCN(c2ccccc2)CC1 | 4
O=C(Nc1cccc(Cl)c1)N1C[C@H]2[C@@H](c3ccccc31)[C@@H](CO)N2C(=O)C1CCCC1 | -5
CS(=O)(=O)N1[C@H](C(=O)NCC2CC2)[C@@H](CO)[C@@H]2Cn3c(ccc(-c4ccccc4F)c3=O)[C@@H]21 | -1
C[C@@H](NC(=O)C[C@H]1CC[C@@H]2[C@H](COC[C@H](O)CN2C)O1)c1ccccc1 | 6
C[C@@H]1CN([C@H](C)CO)S(=O)(=O)c2ccc(C#CC3(O)CCCC3)cc2O[C@H]1CN(C)C(=O)c1cccnc1 | 2
COc1cccc(CN2[C@H](CO)[C@@H](c3ccccc3)C23CN(C(=O)C2CC2)C3)c1 | -6
COc1ccc(C(=O)Nc2ccc3c(c2)C(=O)N(C)C[C@H](OC)[C@@H](C)CN(C)[C@@H](C)CO3)cc1 | 5
CC(C)NC(=O)N(C)C[C@H]1Oc2ncc(-c3ccccc3F)cc2C(=O)N([C@@H](C)CO)C[C@H]1C | -6
COc1cccc(CN2[C@@H](CO)[C@H](c3ccccc3)C23CN(Cc2ccccc2OC)C3)c1 | -44*
COc1ccc2c3c([nH]c2c1)[C@H](CO)N(Cc1ccncc1)CC31CN(CC2CCOCC2)C1 | 7
CCCC#Cc1ccc([C@H]2[C@H]3CN(Cc4ccncc4)CCCCN3[C@H]2CO)cc1 | -9
Cc1ccccc1S(=O)(=O)N1C[C@@H]2N[C@H](C1)C2c1ccc(-c2ccc(C#N)cc2)cc1 (stereo not given in full) | -69*!
O=C(NCC[C@H]1CC[C@H](NS(=O)(=O)c2cccc(Cl)c2)[C@H](CO)O1)c1cnccn1 | 6
CN(C)CCCNC(=O)[C@@H]1[C@@H](CO)[C@@H]2Cn3c(ccc(-c4ccc(F)cc4)c3=O)[C@@H]2N1C | -2
O=C(C[C@@H]1C[C@@H]2c3cc(NC(=O)Cc4ccncc4)ccc3O[C@@H]2[C@@H](CO)O1)NCc1cccnc1 | 6
CN(C)C(=O)c1ccc(-c2ccc([C@@H]3[C@H](CO)N4CCCCN(CCC(F)(F)F)C[C@@H]34)cc2)cc1 | 3
O=C(C1CCOCC1)N1C[C@@H]2N[C@H](C1)C2c1ccc(-c2cccc(F)c2)cc1 (stereo not given in full) | -8
Cc1ccccc1S(=O)(=O)N1CCCCN2[C@H](CO)[C@@H](c3ccc(-c4cccnc4)cc3)[C@H]2C1 | -5
COc1ccc(NC(=O)Nc2ccc3c(c2)[C@H]2C[C@@H](CC(=O)N[C@@H](C)c4ccccc4)O[C@H](CO)[C@H]2O3)cc1 | 1
COCC#Cc1ccc([C@H]2[C@@H](CO)N3CCCCN(C(=O)Nc4cc(F)ccc4F)C[C@H]23)cc1 | -23*
Cc1ccccc1-c1ccc([C@H]2[C@H]3CN(C(=O)Nc4cccc(F)c4)CCCCN3[C@H]2CO)cc1 | -5
CCC(=O)N1CCCCN2[C@@H](CO)[C@@H](c3ccc(-c4cccc(C#N)c4)cc3)[C@@H]2C1 | 15
C[C@@H]1CN([C@@H](C)CO)C(=O)c2c(c3ccccc3n2C)-c2ccccc2CO[C@@H]1CN(C)C | -7
O=S(=O)(c1ccc(F)cc1)N1CCCCN2[C@H](CO)[C@@H](c3ccc(C#CC4CC4)cc3)[C@@H]2C1 | -9
O=S(=O)(c1cccs1)N1CCCCN2[C@@H](CO)[C@H](c3ccc(Br)cc3)[C@@H]2C1 | -14*
SMILES | DUX4 txn inh
CO[C@H]1CN(C)C(=O)c2cc(NC(=O)NC(C)C)ccc2OC[C@@H](C)N(CCC(F)(F)F)C[C@H]1C | -2
COc1ccc(C#Cc2ccc([C@H]3[C@@H](CO)N4CCCCN(Cc5ccncc5)C[C@H]34)cc2)cc1 | -32*
COc1cccc(-c2ccc(C3[C@@H]4CN(C(=O)C5CCOCC5)C[C@H]3N4)cc2)c1 (stereo not given in full) | 13
C[C@@H]1CN([C@H](C)CO)C(=O)c2cc(-c3cccnc3)cnc2O[C@@H]1CN(C)C(=O)C1CCCCC1 | 0
CNC(=O)C[C@H]1CC[C@@H]2[C@H](COc3ccc(NC(=O)Nc4ccccc4OC)cc3C(=O)N2C)O1 | -1
CCC(=O)N1[C@H](CO)[C@H]2c3ccccc3N(C(=O)Nc3cccc(Cl)c3)C[C@H]21 | 1
CC(=O)N1CC2(C1)[C@@H](c1ccccc1)[C@@H](CO)N2Cc1cc(F)ccc1F | -1
C[C@@H]1CN([C@H](C)CO)C(=O)c2c(c3ccccc3n2C)-c2ccccc2CO[C@@H]1CN(C)Cc1ccc(C(F)(F)F)cc1 | -43*
C[C@H]1CCCCO[C@@H](CN(C)C(=O)c2ccccc2)[C@@H](C)CN([C@@H](C)CO)C(=O)c2cc(NC(=O)C3CCCCC3)ccc2O1 | -3
CC(C)OC(=O)N(C)C[C@H]1OCc2ccccc2-c2c(n(C)c3ccccc23)C(=O)N([C@@H](C)CO)C[C@@H]1C | -4
COc1ccccc1-c1ccc([C@@H]2[C@@H](CO)N(C(=O)C3CCOCC3)[C@H]2C#N)cc1 | -3
CC(C)NC(=O)N[C@@H]1C=C[C@H](CC(=O)NCCCN(C)C)O[C@@H]1CO | 2
CN1C(=O)c2cc(NC(=O)c3ccc(F)c(F)c3)ccc2OC[C@@H]2O[C@@H](CC(=O)N[C@@H]3CCN(Cc4ccccc4)C3)CC[C@@H]21 | -6
C[C@H]1CN([C@@H](C)CO)C(=O)c2c(c3ccccc3n2C)-c2ccccc2CO[C@@H]1CN(C)C(=O)c1ccc(F)cc1 | -32*
O=C(C[C@H]1C[C@H]2c3cc(NS(=O)(=O)c4ccc(F)cc4)ccc3O[C@H]2[C@@H](CO)O1)NCCN1CCCCC1 | 10
COc1ccccc1-c1ccc([C@H]2[C@@H](CO)N3CCCCN(C(=O)NC4CCCC4)C[C@@H]23)cc1 | 28
COc1cccc(NC(=O)N2C[C@@H](O)COC[C@H]3O[C@@H](CC(=O)NC4Cc5ccccc5C4)CC[C@@H]32)c1 | 2
CN1C(=O)c2cc(NC(=O)C3CCCC3)ccc2OC[C@H]2O[C@H](CC(=O)NCC(F)(F)F)CC[C@@H]21 | 3
CCCNC(=O)N1CC2(C1)[C@@H](c1ccccc1)[C@H](CO)N2C(=O)C1CCC1 | 7
O=C(C[C@@H]1CC[C@@H]2[C@H](COC[C@@H](O)CN2C(=O)c2ccc3c(c2)OCO3)O1)NCCN1CCCCC1 | 4
COc1ccc(C#Cc2ccc([C@H]3[C@H]4CN(Cc5ccncc5)CCCCN4[C@H]3CO)cc2)cc1 | -55*
CCS(=O)(=O)N(C)C[C@@H]1N[C@H](CO)[C@@H]1c1ccc(C2=CCCCC2)cc1 | 0
CO[C@@H]1CN(C)C(=O)c2ccc(NC(=O)c3nc4ccccc4s3)cc2OC[C@@H](C)N(Cc2cccnc2)C[C@H]1C | -65*
CS(=O)(=O)N1[C@H](C#N)[C@@H](c2ccc(/C=C/c3ccccc3)cc2)[C@H]1CO | 4
C[C@@H]1CN([C@@H](C)CO)C(=O)c2ccccc2-c2ccccc2CO[C@H]1CN(C)C(=O)c1ccccc1 | 8
Cc1ccccc1-c1ccc([C@@H]2[C@@H](CO)N3CCCCN(S(=O)(=O)Cc4ccccc4)C[C@H]23)cc1 | -45*
C[C@H](CO)N1C[C@H](C)[C@@H](CN(C)Cc2cccc(C(F)(F)F)c2)OCc2ccccc2-c2c(n(C)c3ccccc23)C1=O | -54*
COc1ccc2c3c(n(C)c2c1)[C@@H](CO)N(C)CC31CCN(C(=O)C2CCC2)CC1 | 16
Cc1ccccc1S(=O)(=O)N1CCCCN2[C@@H](CO)[C@@H](c3ccc(-c4cccnc4)cc3)[C@@H]2C1 | 0
CCCC#Cc1cnc2c(c1)C(=O)N([C@H](C)CO)C[C@H](C)[C@H](CN(C)Cc1ccc3c(c1)OCO3)O2 | -1
